Several values for one entry are separate records, joined by “and”; a condition that tells them apart may be missing. Equal entries are not always repeated. Inconclusive results are not listed. Activity calls are given as the source filed them. The calls were made as follows, unless noted: active = hit-call score of the fitted dose curve at least 0.9, where 1 is the maximum; inactive = score below 0.9.

Assay [1] addresses human CYP1A2, CYP1A2 (gene 1544) (UniProt P05177). The experiment in a line: NVS_ADME_hCYP1A2: NovaScreen (NVS) CYP450-related Enzyme Activity (ADME) Assay for human CYP1A2 (AID 2283102; active = hit-call score of the fitted dose curve at least 0.9, where 1 is the maximum;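 also: potency for inhibition since loss of fluorescence marks reduced CYP1A2 activity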). In outline:
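Inhibition scored as decrease in fluorescent product versus acetonitrile negative control. Enzyme: insect-cell recombinant human CYP1A2, substrate-specific, cell-free. Reading at 0.5 h; 10 uM duplicate initial screen with positive and negative controls on every plate.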

Assay [2] has as its target Cytochrome P450 2C19 (Homo sapiens) (UniProt P33261). Kind of assay: NVS_ADME_hCYP2C19: NovaScreen (NVS) CYP450-related Enzyme Activity (ADME) Assay for human CYP2C19 (AID 2283113; active = hit-call score of the fitted dose curve at least 0.9, where 1 is the maximum;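 as to AC50: potency for inhibition seen as loss of fluorescent signal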). The method in brief:
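Biochemical CYP2C19 inhibition screen: insect-cell recombinant protein plus fluorescent substrate, 1 h, fluorescence intensity. Acetonitrile defined baseline activity. Single 10 uM concentration in duplicate, with concentration-response follow-up for actives.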

A short description of assay [3]: BSK_SAg_PBMCCytotoxicity: PBMC Cytotoxicity Assessment in the BioMAP Diversity Plus: SAg Assay (AID 2283093).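 Also: PBMC viability measured as Alamar Blue reduction fluorescence at 546/580 nm; fitted both ways against DMSO so a hit may be loss or gain of signal.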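 As to AC50: PBMC superantigen activated with SEB plus TSST-1 one hour after compound addition.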 The conditions noted are these: primary human HUVEC with PBMC. The method in brief:
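Compound added to 75,000 PBMC/well for 1 h; SEB and TSST-1 then added at 20 ng/mL final each; 90 h incubation; Alamar Blue 6 h; read 546/580 nm ex/em. Activity fitted bidirectionally relative to DMSO baseline.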

Read-out in assay [4]: Interleukin-8 (IL8), CXCL8 (gene 3576)
Kind of assay: BSK_SAg_IL8: BioMAP Diversity Plus: SAg Assay for Interleukin-8 (IL8) Biomarker Activity (AID 2283094). The conditions noted are these: primary human HUVEC with PBMC; actives raise or lower the signal. The method in brief:
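ELISA read-out of IL-8 in a primary human vascular co-culture (umbilical vein endothelium plus PBMC), taken 24 h after compound addition. Values derive from bidirectional fits against DMSO negative controls.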

Assay [5] is described as follows: BSK_SAg_Proliferation: Cell Proliferation Assessment in the BioMAP Diversity Plus: SAg Assay (AID 2283095).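 Also: relative cell number as total protein by SRB absorbance in sub-confluent culture.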 The conditions noted are these: primary human HUVEC with PBMC. In outline:
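Cells (endothelium plus PBMC, human primary) were dosed with chemical, cultured 96 h, fixed in 10% TCA and stained with 0.1% SRB. Absorbance at 560 nm gave relative protein, fitted bidirectionally relative to DMSO.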

Assay [6] is described as follows: BSK_SAg_SRB: Viability Assessment in the BioMAP Diversity Plus: SAg Assay (AID 2283096).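 Also: cells read one day after compound addition; hits may be either gain or loss of signal compared with DMSO.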 The conditions noted are these: primary human HUVEC with PBMC. The method in brief:
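Total protein by sulforhodamine B staining, 24 h after dosing, in HUVEC–PBMC co-culture; DMSO-referenced bidirectional fitting.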

Assay [7] deals with human CYP2C9, CYP2C9 (gene 1559) (UniProt P11712). Kind of assay: NVS_ADME_hCYP2C9: NovaScreen (NVS) CYP450-related Enzyme Activity (ADME) Assay for human CYP2C9 (AID 2283108; active = hit-call score of the fitted dose curve at least 0.9, where 1 is the maximum). The method in brief:
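Fluorescence readout of CYP2C9 activity (SF9-expressed human enzyme) at 0.75 h. The primary screen used 10 uM in duplicate, with concentration-response follow-up for actives; acetonitrile was the negative control.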

Assay [8] has as its target Cytochrome P450 3A4 (Homo sapiens) (UniProt P08684). Kind of assay: NVS_ADME_hCYP3A4: NovaScreen (NVS) CYP450-related Enzyme Activity (ADME) Assay for human CYP3A4 (AID 2283110; active = hit-call score of the fitted dose curve at least 0.9, where 1 is the maximum). In outline: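 Compounds were first screened in duplicate at 10 uM against recombinant CYP3A4 produced in insect cells, then actives were run in concentration series. Enzyme activity was measured by fluorescence after 0.33 hour, with acetonitrile as baseline.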

Assay [9] deals with Cytochrome P450 2C18 (Homo sapiens) (UniProt P33260). The experiment in a line: NVS_ADME_hCYP2C18: NovaScreen (NVS) CYP450-related Enzyme Activity (ADME) Assay for human CYP2C18 (AID 2283103). In outline:
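Cell-free recombinant human CYP2C18 with fluorogenic substrate; fluorescence intensity read 0.5 h after dosing. Single-point screen at 10 uM in duplicate, then concentration-response up to 20 uM; loss of signal fitted against acetonitrile baseline.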

Assay [10] concerns the target rat CYP2C11, Cyp2c11 (gene 29277) (UniProt P08683). The experiment in a line: NVS_ADME_rCYP2C11: NovaScreen (NVS) CYP450-related Enzyme Activity (ADME) Assay for rat CYP2C11 (AID 2283118; active = hit-call score of the fitted dose curve at least 0.9, where 1 is the maximum). The method in brief: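 Cell-free recombinant rat enzyme with fluorescent substrate; readout 0.33 h after dosing, loss of signal versus acetonitrile control. Initial duplicate single-point at 10 uM; actives rerun in concentration series.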

The target of assay [11] is rat CYP2C13, Cyp2c13 (gene 171521) (UniProt P20814). Kind of assay: NVS_ADME_rCYP2C13: NovaScreen (NVS) CYP450-related Enzyme Activity (ADME) Assay for rat CYP2C13 (AID 2283121; active = hit-call score of the fitted dose curve at least 0.9, where 1 is the maximum). The method in brief:
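Recombinant rat CYP2C13 with fluorogenic substrate, 0.75 h cell-free incubation; primary screen in duplicate at 10 uM, actives followed in concentration series. Fluorescence loss relative to acetonitrile control indicates inhibition.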

The subject of assay [12] is rat CYP3A1, gene 25642. The experiment in a line: NVS_ADME_rCYP3A1: NovaScreen (NVS) CYP450-related Enzyme Activity (ADME) Assay for rat CYP3A1 (AID 2283126; active = hit-call score of the fitted dose curve at least 0.9, where 1 is the maximum). The method in brief: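 Cell-free recombinant CYP assay with fluorescent substrate, read 0.5 h after dosing. Screened at 10 uM in duplicate, hits at up to 20 uM in concentration-response; loss of signal versus acetonitrile baseline.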

Assay [13] has as its target human AMP-activated Protein Kinase, alpha 1 (AMPKa1), PRKAA1 (gene 5562) (UniProt Q13131). The experiment in a line: NVS_ENZ_hAMPKa1: NovaScreen (NVS) Enzymatic Assay for human AMP-activated Protein Kinase, alpha 1 (AMPKa1) (AID 2283130; active = hit-call score of the fitted dose curve at least 0.9, where 1 is the maximum). In outline:
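Recombinant human AMPKα1 activity was measured cell-free by fluorescent substrate conversion with electrophoretic mobility-shift separation, 1 h after dosing. Duplicate single-point screening was at 25 uM; actives (≥30% inhibition) were retested in concentration-response up to 50 uM.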

The target in assay [14] is rat CYP1A2, Cyp1a2 (gene 24297) (UniProt P04799). Kind of assay: NVS_ADME_rCYP1A2: NovaScreen (NVS) CYP450-related Enzyme Activity (ADME) Assay for rat CYP1A2 (AID 2283115; active = hit-call score of the fitted dose curve at least 0.9, where 1 is the maximum). The method in brief: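 Cell-free recombinant rat enzyme with fluorogenic substrate, read by fluorescence intensity 1 hour after dosing. Loss of signal versus acetonitrile negative control; primary screen at 10 uM in duplicate, actives followed in concentration series.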

Assay [15] addresses human CYP2D6, CYP2D6 (gene 1565) (UniProt P10635). Kind of assay: NVS_ADME_hCYP2D6: NovaScreen (NVS) CYP450-related Enzyme Activity (ADME) Assay for human CYP2D6 (AID 2283107; active = hit-call score of the fitted dose curve at least 0.9, where 1 is the maximum). In outline:
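Biochemical fluorescence assay, insect-cell-derived enzyme. Read at 1 h; inhibition taken from loss of signal against acetonitrile. Screened at 10 uM in duplicate, with concentration series for actives.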

Chain of human AMP-activated Protein Kinase, alpha 1 (AMPKa1), PRKAA1 (gene 5562) (Q13131 whole entry, looked up): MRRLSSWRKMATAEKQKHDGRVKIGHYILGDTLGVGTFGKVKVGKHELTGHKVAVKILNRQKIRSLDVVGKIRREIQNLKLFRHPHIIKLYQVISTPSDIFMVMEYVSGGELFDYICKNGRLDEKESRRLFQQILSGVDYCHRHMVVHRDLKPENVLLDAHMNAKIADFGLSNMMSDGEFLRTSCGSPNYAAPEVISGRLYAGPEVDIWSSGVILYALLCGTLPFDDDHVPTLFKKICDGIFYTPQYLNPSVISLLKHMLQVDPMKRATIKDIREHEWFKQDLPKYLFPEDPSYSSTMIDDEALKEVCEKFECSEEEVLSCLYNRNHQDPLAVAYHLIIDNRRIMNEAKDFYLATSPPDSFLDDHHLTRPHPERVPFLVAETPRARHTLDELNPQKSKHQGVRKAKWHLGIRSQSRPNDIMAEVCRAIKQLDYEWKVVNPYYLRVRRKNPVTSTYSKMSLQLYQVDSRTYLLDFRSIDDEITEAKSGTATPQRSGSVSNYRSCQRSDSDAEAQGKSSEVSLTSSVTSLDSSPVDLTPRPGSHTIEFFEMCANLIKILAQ
Chain of human CYP1A2, CYP1A2 (gene 1544) (P05177 whole entry, looked up): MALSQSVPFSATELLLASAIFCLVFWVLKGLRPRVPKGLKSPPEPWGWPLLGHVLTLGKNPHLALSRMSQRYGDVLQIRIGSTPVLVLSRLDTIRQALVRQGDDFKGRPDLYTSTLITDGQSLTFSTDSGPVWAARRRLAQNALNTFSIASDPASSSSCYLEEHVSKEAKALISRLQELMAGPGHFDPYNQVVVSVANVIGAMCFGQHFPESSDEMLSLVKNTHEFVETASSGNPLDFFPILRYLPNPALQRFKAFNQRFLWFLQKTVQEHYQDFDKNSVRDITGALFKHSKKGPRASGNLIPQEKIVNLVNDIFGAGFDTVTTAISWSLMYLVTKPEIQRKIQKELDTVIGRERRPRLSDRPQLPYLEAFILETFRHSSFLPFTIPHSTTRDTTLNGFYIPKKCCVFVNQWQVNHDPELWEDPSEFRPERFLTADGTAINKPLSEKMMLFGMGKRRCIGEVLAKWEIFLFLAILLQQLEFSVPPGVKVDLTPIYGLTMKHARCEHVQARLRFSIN
Chain of human CYP2D6, CYP2D6 (gene 1565) (P10635 whole entry, looked up): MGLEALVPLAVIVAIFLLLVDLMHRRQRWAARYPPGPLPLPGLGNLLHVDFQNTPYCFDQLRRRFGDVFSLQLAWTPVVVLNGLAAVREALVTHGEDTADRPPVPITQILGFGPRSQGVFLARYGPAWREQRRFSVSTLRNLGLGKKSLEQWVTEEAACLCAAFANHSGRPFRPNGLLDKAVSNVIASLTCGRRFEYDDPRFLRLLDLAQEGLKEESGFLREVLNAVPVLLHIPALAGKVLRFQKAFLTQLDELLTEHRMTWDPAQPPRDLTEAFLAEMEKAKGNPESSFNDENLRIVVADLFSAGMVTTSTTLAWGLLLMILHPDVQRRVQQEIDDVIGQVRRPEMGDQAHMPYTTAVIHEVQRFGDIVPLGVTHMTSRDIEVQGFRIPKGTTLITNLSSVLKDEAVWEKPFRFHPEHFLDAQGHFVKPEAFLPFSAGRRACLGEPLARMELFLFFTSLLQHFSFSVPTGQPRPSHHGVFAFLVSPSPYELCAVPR
Chain of Cytochrome P450 2C18 (Homo sapiens) (P33260 whole entry, looked up): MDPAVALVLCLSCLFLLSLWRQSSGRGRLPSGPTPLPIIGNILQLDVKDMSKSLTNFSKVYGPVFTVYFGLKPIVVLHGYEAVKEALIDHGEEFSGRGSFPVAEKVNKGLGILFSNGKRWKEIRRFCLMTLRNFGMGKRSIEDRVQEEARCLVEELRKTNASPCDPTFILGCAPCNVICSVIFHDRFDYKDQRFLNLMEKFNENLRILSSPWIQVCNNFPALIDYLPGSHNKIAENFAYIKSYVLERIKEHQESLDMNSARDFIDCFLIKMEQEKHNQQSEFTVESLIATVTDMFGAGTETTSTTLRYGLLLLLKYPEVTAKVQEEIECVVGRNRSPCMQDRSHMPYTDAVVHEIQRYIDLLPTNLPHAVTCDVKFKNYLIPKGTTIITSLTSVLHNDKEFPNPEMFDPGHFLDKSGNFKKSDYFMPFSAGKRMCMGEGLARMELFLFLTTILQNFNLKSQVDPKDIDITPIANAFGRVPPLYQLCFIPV
Chain of rat CYP2C11, Cyp2c11 (gene 29277) (P08683 whole entry, looked up): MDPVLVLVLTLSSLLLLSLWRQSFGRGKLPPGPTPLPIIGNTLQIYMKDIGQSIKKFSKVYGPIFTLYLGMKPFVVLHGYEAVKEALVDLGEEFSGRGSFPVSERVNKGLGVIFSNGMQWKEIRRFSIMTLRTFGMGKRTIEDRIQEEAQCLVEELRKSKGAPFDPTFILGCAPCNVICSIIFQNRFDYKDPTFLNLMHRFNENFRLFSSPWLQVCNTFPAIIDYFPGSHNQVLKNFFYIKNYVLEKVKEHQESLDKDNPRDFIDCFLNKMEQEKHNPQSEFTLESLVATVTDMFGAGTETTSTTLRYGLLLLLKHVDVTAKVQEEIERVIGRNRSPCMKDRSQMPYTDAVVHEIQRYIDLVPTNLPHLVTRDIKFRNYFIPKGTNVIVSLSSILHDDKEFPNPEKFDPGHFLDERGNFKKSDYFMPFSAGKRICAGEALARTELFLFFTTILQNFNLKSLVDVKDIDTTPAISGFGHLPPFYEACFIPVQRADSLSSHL
Chain of human CYP2C9, CYP2C9 (gene 1559) (P11712 whole entry, looked up): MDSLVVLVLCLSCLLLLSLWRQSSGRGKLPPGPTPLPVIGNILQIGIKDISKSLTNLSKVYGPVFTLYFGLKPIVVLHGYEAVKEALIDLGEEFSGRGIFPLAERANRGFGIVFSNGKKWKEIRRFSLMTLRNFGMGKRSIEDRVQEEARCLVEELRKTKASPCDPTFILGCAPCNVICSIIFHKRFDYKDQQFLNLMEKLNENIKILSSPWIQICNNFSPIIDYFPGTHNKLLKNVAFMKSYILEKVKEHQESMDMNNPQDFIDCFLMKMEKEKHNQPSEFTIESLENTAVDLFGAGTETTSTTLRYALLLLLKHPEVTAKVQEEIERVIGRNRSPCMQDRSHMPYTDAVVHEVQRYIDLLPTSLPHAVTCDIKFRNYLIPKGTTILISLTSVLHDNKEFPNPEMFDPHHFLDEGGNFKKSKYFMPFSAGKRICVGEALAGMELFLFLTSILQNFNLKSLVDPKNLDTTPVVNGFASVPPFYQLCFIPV
Chain of rat CYP2C13, Cyp2c13 (gene 171521) (P20814 whole entry, looked up): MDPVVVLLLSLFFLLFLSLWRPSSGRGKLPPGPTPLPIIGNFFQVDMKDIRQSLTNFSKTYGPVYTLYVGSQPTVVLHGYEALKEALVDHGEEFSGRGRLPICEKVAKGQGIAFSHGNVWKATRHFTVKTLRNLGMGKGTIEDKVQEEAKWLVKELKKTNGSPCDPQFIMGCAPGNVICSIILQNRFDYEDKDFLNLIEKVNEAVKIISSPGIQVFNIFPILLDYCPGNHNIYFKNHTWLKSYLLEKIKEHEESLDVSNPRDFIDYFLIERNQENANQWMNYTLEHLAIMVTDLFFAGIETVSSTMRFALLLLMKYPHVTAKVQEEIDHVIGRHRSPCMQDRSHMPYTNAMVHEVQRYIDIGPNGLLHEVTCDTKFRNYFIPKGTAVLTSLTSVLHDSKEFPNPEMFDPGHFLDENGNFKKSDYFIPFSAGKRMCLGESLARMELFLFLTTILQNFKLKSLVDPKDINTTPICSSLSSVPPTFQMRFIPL
Chain of Cytochrome P450 3A4 (Homo sapiens) (P08684 whole entry, looked up): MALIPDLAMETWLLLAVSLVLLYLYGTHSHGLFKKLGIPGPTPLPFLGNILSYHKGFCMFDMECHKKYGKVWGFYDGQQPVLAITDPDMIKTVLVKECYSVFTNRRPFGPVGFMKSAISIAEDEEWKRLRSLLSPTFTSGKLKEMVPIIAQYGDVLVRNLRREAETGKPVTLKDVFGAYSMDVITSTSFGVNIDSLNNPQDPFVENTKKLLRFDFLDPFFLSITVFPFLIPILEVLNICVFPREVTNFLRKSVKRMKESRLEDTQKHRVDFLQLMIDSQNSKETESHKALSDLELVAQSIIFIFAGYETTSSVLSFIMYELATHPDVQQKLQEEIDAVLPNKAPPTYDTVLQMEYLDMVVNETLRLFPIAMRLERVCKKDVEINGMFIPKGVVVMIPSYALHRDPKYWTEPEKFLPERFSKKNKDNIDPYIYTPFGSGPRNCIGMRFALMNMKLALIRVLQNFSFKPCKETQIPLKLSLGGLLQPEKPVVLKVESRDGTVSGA
Chain of rat CYP1A2, Cyp1a2 (gene 24297) (P04799 whole entry, looked up): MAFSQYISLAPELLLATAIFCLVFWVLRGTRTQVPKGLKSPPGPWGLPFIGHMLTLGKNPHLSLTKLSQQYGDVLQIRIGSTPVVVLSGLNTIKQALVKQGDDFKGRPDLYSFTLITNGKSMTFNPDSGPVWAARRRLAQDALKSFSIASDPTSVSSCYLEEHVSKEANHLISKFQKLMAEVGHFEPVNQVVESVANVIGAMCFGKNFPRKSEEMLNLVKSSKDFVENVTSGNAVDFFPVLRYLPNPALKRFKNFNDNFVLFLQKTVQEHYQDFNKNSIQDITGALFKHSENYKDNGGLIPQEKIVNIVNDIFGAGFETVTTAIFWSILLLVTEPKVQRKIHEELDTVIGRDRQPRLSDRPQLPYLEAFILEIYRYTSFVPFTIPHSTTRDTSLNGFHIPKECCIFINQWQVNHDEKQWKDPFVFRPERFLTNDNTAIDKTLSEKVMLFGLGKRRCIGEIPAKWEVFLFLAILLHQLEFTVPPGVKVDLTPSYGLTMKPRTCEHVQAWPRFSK

For the compound `CCOCn1c(-c2ccc(Cl)cc2)c(C#N)c(Br)c1C(F)(F)F`, in [1], the AC50 is 1.35 µM (active).

With `CNC(=O)CSP(=O)(OC)OC`, the AC50 in assay [2] was 2.11 µM (active).

As for `C#CCOC(=O)/C=C(C)/C=C/CC(C)CCCC(C)C` (stereo unspecified), the outcome in assay [3], in assay [4], in assay [5] and in assay [6] was inactive.

For `Cc1cc(C(C)(C)c2ccc(O)c(C)c2)ccc1O`, the AC50 is 15.7 µM (active) in [3], 18.2 µM (active) in assay [5], 0.942 µM (active) in [7] and 1.04 µM (active) in [2]. Also, the result in [4], in assay [6] and in assay [8] was inactive.

For `C=CC(Cl)CCl` (stereo unspecified), the result in assay [3], in [4], in assay [5] and in [6] was inactive.

Turning to `Oc1cccc(-c2ccccc2)c1`, the half-maximal activity concentration (AC50) in [3] is 32.1 µM (active); in assay [5], 20 µM (active); in assay [6] it was 20 µM (active). Besides, in [4], the result was inactive.

Turning to `CC(C)(C)c1cc([N+](=O)[O-])cc(C(C)(C)C)c1O`, the outcome in assay [3] and in [5] was inactive. The AC50 in [4] was 0.0941 µM (active); in assay [6] it was 0.215 µM (active).

As to `O=C(Cc1ccccc1)OCCc1ccccc1`, the outcome in assay [3], in assay [4], in assay [5] and in assay [6] was inactive.

Consider `CC1(C)[C@H](C(=O)O[C@H](C#N)c2cccc(Oc3ccccc3)c2)[C@@H]1/C=C(\Cl)C(F)(F)F`, for which the result in [3], in [4], in assay [6], in [10], in assay [11] and in assay [12] was inactive. Also, the concentration at half-maximal activity (AC50) is 17.1 µM (active) and 3.97 µM (active) in [5]; 0.951 µM (active) in assay [9]; 848 nM (active) and 3.32 µM (active) in [2].

Take `OC(Cc1ccccc1Cl)(Cn1[nH]cnc1=S)C1(Cl)CC1` (stereo unspecified): the result in [3] and in [6] was inactive. The AC50 in [4] was 3.97 µM (active); in [5], 20 µM (active); in [2], 0.689 µM (active).

Turning to `CCCCCCCCCCCCOS(=O)(=O)O`, the call in assay [13] was inactive.

As to `Cc1ccccc1OP(=O)(Oc1ccccc1C)Oc1ccccc1C`, the AC50 in assay [3] was 26.6 µM (active); in assay [4] it was 12.4 µM (active); in assay [5] it was 12.7 µM (active); in assay [6], 9.8 µM (active).

In the case of `CCCCCCCCCCCCc1cccc(S(=O)(=O)O)c1`, the outcome in assay [3], in [4], in assay [5] and in assay [13] was inactive.

Regarding `CC(C)(c1ccccc1)c1cc(-n2nc3ccccc3n2)c(O)c(C(C)(C)c2ccccc2)c1`, in assay [14], the compound was classed as inactive.

On to `O=[N+]([O-])c1ccc(Nc2ccccc2)cc1`, for which the result in assay [3], in [4] and in assay [5] was inactive. In addition, in [2], the AC50 was 5 µM (active).

As to `CCOC(=O)CCN(SN(C)C(=O)Oc1cccc2c1OC(C)(C)C2)C(C)C`, the AC50 in assay [3] is 26 µM (active); in assay [5], 23.1 µM (active); in [2], 3.01 µM (active). In addition, the result in assay [4] was inactive.

For `[Cl][Sn]([c]1ccccc1)([c]1ccccc1)[c]1ccccc1`, the AC50 in [3] is 0.125 µM (active); in [4], 0.253 µM (active); in assay [5] it was 0.0609 µM (active); in assay [15], 0.997 µM (active); in assay [2], 1.25 µM (active).

Consider `COc1ccccc1N`, for which the outcome in assay [3], in assay [4], in assay [5] and in [6] was inactive.

As for `CN(C)C(=S)S`, the values for the AC50 in [3], in [5] and in [1] were 0.148 µM (active), 0.488 µM (active) and 5.64 µM (active), respectively. Besides, the outcome in assay [4], in [6] and in assay [2] was inactive.

As a reminder, the AC50 is the concentration giving half of the maximal activity seen.

For the origin of these results see PubChem BioAssay (EPA / NIEHS).
